# Values without a mark were called inactive. Records with an inconclusive call do not appear. A call without a number means that no potency is given here. Active and inactive are the calls of the source. Unless noted, the call rests on the fitted dose curve; in most records, active means well fitted curve in the direction sought with a large enough effect; inconclusive means small, poorly fitted or top-dose-only effect, or another doubt; inactive means no such curve, though single readings can be large; an effect the other way counts as inactive or inconclusive.
# How the values were obtained:
# [1] = molecular target: Cytochrome P450 3A4 (Homo sapiens) (UniProt P08684); assay: qHTS Assay for Activators of Cytochrome P450 3A4 (AID 885); further: nearly all actives have a fitted effect of over 65% in size
# Procedure, shortened: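 Steps: enzyme/substrate mix dispensed; compound added, 10 min RT; NADPH regeneration solution added, 60 min RT; luciferin detection buffer stops reaction; 20 min later luminescence measured.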
# [2] = molecular target: Cytochrome P450 2C19 (Homo sapiens) (UniProt P33261); assay: qHTS Assay for Inhibitors and Substrates of Cytochrome P450 2C19 (AID 899); further: nearly all actives have a fitted effect of over 60% in size; further: potency means the concentration at half of the fitted maximal effect
# Procedure, shortened: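 In 50mM KPO4, the reaction held 5nM enzyme and KM-level (10uM) Luciferin-H EGE; it ran 60 min at 37C after NADPH regeneration and a 10 min compound preincubation. Luminescence values were scaled to 57uM ketoconazole as complete inhibition.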
# [3] = molecular target: Alpha-galactosidase (Coffea arabica) (UniProt Q42656); assay: Counterscreen for Glucocerebrosidase Inhibitors: qHTS Assay for Coffee Bean alpha-Galactosidase at pH 4.5 (AID 957); further: series mostly up to about 77 µM
# Procedure, shortened: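 Coffee bean alpha-galactosidase 2 nM, substrate 4-MU-alpha-Gal 80 uM, pH 4.5 citrate/Tween-20, 20 min RT. Cpd titration 0.7 nM–77 uM. Stop pH 10, fluorescence 365/440 nm; Hill-equation AC50.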
# [4] = molecular target: Alpha-galactosidase (Coffea arabica) (UniProt Q42656); assay: Counterscreen for Glucocerebrosidase Inhibitors: qHTS Assay for Coffee Bean alpha-Galactosidase at pH 5.9 (AID 998)
# Procedure, shortened: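 Green coffee bean enzyme (2 nM final) was incubated with compounds (0.7 nM–77 uM) and 4-methylumbelliferyl alpha-D-galactopyranoside (80 uM) in citrate buffer pH 5.9, 20 min at room temperature. High-pH stop; fluorescence 365/440 nm; AC50 from Hill fits.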
# [5] = molecular target: Cytochrome P450 2D6 (Homo sapiens) (UniProt P10635); assay: qHTS Assay for Inhibitors and Substrates of Cytochrome P450 2D6 (AID 891); further: potency means the concentration at half of the fitted maximal effect; nearly all actives have a fitted effect of over 60% in size
# Procedure, shortened: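 Human CYP2D6 (5 nM) with 30 uM Luciferin-ME EGE (at Km) in 100 mM KPO4, compound preincubated 10 min, then NADPH regeneration system for 60 min at room temperature. Luciferin read by luminescence; normalized to 1.43 uM quinidine.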
# [6] = qHTS Assay for Identification of Small Molecule Antagonists for NFkB Signaling Pathway (AID 895; active means well fitted inhibition curve with a large enough effect in the signal ratio, with a control signal flat, not every such curve was filed as active; the % refers to the signal ratio; further: potency means the concentration at half of the fitted maximal effect)
# Procedure, shortened: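 NFkB-bla ME-180 cervical carcinoma cells with beta-lactamase reporter under NFkB response element; compounds added, then TNF alpha at 10 pM final (EC50), 5 h at 37 C. LiveBLAzer substrate 2 h, room temperature; emission 460/530 nm at 405 nm excitation.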
# [7] = molecular target: Muscarinic acetylcholine receptor M1 (Rattus norvegicus) (UniProt P08482); assay: qHTS Assay for Antagonists of Acetylcholine Muscarinic M1 Receptor: Kinetic Measurement of Intracellular Calcium Response (AID 943); further: potency means the concentration at half of the fitted maximal effect; nearly all actives have a fitted effect of over 75% in size
# Procedure, shortened: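 Rat M1-CHO cells, 2000/well, overnight → Fluo-4 no-wash dye with probenecid, 1 h 37C → compound 10 min, room temp → basal read 6 s → carbachol EC80 (100 nM) → 4 min kinetic read; peak/basal.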
# [8] = Confirmation and Secondary Assay for Modulators of Hemoglobin Beta Chain Splicing at IVS2 654 locus (AID 910);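 further: per-well total GFP intensity by laser scanning cytometry after 2-day treatment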
# Procedure, shortened: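 HeLa cells stably carrying EGFP interrupted by mutant beta-globin IVS2-654 intron (CMV-driven) were treated with compound for 2 days at 37C; corrected splicing was scored as total peak GFP intensity per well (488 nm excitation, 500-520 nm emission).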
# [9] = Confirmation and Secondary Assay for Modulators of Hemoglobin Beta Chain Splicing at IVS2 705 locus (AID 930);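 further: HeLa cells stably expressing the EGFP-705 splicing reporter; GFP fluorescence per well restored by corrected splicing of the IVS2-705 intron in EGFP; series mostly up to about 46 µM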
# Procedure, shortened: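 Assay measures total GFP intensity per well in HeLa EGFP-705 cells after 2 days with compound; mis-splicing normally truncates EGFP, so fluorescence indicates corrected splicing.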
# [10] = molecular target: Muscarinic acetylcholine receptor M1 (Rattus norvegicus) (UniProt P08482); assay: qHTS Assay for Antagonists of Acetylcholine Muscarinic M1 Receptor: Measurement of IP-One Response (AID 944); further: potency means the concentration at half of the fitted maximal effect; nearly all actives have a fitted effect of over 75% in size
# Procedure, shortened: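 M1-CHO (rat), 2000 cells/well, overnight recovery; cpd 10 min; carbachol EC80 (200 nM), 30 min, HEPES buffer + 50 mM LiCl pH 7.4; IP-One HTRF, Ex 337, Em 620/665 nm.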
# [11] = molecular target: Pyruvate kinase (Leishmania mexicana) (UniProt Q27686); assay: qHTS Validation Assay for Inhibitors of Leishmania Mexicana Pyruvate Kinase (AID 945)
# Procedure, shortened: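 Pyruvate kinase activity of E451W LmPYK (0.2 nM) was followed as ATP output after 1 h at room temperature with 0.5 mM PEP and 0.1 mM ADP, detected by PKLight luminescence.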
# Chain of Muscarinic acetylcholine receptor M1 (Rattus norvegicus) (P08482 whole entry, looked up): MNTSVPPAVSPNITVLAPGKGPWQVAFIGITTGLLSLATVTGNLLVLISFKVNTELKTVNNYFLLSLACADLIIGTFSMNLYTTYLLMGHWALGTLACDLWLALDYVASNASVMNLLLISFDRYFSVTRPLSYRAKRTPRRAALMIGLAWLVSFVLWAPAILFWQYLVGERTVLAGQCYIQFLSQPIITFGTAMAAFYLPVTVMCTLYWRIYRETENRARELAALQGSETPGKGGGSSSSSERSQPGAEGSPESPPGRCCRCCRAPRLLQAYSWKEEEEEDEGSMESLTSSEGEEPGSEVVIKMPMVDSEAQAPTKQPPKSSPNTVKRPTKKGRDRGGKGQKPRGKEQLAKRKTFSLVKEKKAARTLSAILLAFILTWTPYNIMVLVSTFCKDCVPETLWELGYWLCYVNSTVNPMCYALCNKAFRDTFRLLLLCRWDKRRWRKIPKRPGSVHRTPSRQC
# Chain of Alpha-galactosidase (Coffea arabica) (Q42656 whole entry, looked up): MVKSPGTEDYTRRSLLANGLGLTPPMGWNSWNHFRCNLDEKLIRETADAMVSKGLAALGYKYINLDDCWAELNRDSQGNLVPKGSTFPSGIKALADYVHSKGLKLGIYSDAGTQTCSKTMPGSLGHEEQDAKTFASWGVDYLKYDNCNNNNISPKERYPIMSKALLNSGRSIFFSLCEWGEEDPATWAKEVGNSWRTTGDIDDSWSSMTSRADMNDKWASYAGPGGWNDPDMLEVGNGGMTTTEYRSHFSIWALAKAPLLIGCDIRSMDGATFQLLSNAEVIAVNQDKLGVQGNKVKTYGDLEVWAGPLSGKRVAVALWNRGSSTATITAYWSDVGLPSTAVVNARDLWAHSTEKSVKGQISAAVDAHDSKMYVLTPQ
# Chain of Cytochrome P450 3A4 (Homo sapiens) (P08684 whole entry, looked up): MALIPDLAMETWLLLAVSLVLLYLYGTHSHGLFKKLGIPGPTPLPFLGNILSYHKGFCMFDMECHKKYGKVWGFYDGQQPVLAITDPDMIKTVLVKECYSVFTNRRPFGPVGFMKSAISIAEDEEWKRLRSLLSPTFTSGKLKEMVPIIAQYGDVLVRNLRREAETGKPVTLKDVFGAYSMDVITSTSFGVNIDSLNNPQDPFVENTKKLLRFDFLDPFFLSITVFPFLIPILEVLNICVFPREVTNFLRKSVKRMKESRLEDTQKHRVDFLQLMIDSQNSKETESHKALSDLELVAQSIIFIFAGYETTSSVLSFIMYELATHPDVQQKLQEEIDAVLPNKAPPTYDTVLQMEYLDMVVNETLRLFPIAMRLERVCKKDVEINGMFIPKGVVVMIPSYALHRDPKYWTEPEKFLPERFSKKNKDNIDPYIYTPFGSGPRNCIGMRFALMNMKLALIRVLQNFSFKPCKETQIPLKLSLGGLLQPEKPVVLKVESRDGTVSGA
# Chain of Cytochrome P450 2C19 (Homo sapiens) (P33261 whole entry, looked up): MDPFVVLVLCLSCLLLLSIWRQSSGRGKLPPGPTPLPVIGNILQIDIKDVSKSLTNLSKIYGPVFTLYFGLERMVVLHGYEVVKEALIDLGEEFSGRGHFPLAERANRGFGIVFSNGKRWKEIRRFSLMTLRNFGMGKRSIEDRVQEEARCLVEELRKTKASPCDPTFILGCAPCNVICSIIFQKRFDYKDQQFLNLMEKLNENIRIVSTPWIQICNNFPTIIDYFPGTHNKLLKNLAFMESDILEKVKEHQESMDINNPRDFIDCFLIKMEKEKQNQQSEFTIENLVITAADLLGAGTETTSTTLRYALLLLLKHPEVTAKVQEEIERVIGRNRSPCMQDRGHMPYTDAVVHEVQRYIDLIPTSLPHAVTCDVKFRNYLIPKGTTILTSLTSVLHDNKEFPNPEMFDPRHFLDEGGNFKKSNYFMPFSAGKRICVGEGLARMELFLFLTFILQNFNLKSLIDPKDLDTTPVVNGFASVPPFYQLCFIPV
# Chain of Cytochrome P450 2D6 (Homo sapiens) (P10635 whole entry, looked up): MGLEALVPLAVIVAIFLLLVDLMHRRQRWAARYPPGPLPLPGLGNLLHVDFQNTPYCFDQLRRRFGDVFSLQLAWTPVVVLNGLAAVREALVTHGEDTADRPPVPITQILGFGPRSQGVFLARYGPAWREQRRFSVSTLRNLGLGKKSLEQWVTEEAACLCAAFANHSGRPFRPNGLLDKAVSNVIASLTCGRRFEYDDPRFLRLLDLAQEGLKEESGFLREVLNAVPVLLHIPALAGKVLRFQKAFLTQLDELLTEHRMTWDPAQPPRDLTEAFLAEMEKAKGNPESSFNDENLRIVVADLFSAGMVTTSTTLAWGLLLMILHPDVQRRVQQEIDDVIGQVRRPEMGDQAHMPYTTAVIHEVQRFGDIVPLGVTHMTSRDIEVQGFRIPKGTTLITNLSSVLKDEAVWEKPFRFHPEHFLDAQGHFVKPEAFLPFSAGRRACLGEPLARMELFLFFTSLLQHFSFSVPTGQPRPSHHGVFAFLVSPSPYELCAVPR
# Chain of Pyruvate kinase (Leishmania mexicana) (Q27686 2-499 E452W): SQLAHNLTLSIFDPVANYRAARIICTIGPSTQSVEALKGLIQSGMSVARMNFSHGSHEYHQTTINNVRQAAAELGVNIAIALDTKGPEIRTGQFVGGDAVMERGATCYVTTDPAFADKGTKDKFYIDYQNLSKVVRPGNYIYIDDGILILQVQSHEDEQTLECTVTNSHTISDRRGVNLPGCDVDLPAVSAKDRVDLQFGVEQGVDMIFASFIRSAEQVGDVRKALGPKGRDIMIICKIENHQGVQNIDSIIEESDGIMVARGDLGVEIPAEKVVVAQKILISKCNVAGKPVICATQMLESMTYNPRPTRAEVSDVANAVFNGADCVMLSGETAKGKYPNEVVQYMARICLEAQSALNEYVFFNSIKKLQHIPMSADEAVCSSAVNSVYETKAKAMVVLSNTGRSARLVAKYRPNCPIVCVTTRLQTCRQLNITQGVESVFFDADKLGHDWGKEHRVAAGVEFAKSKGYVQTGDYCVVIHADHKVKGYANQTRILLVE
smiles,measurement,setting,value
Oc1ccc2c(c1)OCO2,Potency,[1],inactive
C[C@@]12CC[C@@H]3c4ccc(O)cc4C[C@H](CCCCCCCCCS(=O)CCCC(F)(F)C(F)(F)F)[C@H]3[C@@H]1CC[C@@H]2O (stereo partly specified),Potency,[1],inactive
CC(=O)OC1CCC2C3CCc4cc(O)ccc4C3CCC12C (stereo unspecified),Potency,[1],inactive
CCCN1[C@H](C(=O)OC)C[C@@H]2CC[C@@H](O)C[C@@H]21,Potency,[1],inactive
C=C(Br)CN(C)CC(=C)Br,"activity, negative = inhibition",[2],46.7% [at 11.4 µM]
CC1(C)C2(Cl)C(Cl)C(Cl)C(Cl)(C(Cl)Cl)C1(Cl)C2Cl (stereo unspecified),Potency,[1],inactive
C[C@]12CC[C@@H]3C(=CCc4cc(O)ccc43)[C@@H]1CCC2=O,Potency,[1],inactive
O=NN(Cc1ccc(Cl)cc1)[C@@H](C(=O)O)c1ccccc1,Potency,[2],0.398 µM (active)
COC(=O)[C@H]1C[C@H]2CC[C@H](O)C[C@H]2N1CC1CC1,Potency,[1],inactive
BrC1C(Br)C(Br)C(Br)C(Br)C1Br (stereo unspecified),Potency,[1],inactive
Cc1ccc(C(=O)O[C@@H](C(=O)O)[C@@H](OC(=O)c2ccc(C)cc2)C(=O)O)cc1 (tested in a mixture with another compound),Potency,[2],inactive
same,outcome,[3],inactive
same,outcome,[4],inactive
C[C@@H]1OC=C2[C@@H](O)[C@H]3O[C@H]3C(=O)[C@@]23[C@H]1[C@H]1C2=C([C@@H](O)[C@H]4O[C@@H]4C2=O)[C@@H]3O[C@@H]1C,"activity, negative = inhibition",[2],53.9% [at 11.4 µM]
O=C(C[n+]1ccc2ccccc2c1)c1ccc2ccc3ccccc3c2c1,Potency,[5],0.794 µM (active)
COC1C=CC23c4cc5c(cc4CN(CC2O)C3C1)OCO5 (stereo unspecified),Potency,[1],inactive
CN1[C@@H](CC(=O)c2ccccc2)CCC[C@@H]1C[C@@H](O)c1ccccc1,Potency,[6],12.6 µM [stimulated with 10 pM TNF alpha] (active)
same,Potency,[7],5.62 µM (active)
same,outcome,[3],inactive
same,outcome,[4],inactive
COc1cc(C(=O)OC2CC[C@]3(C)C4CCC5[C@]6(O)CC(O)[C@]7(O)C(CN8CC(C)CCC8[C@]7(C)O)[C@]6(O)C[C@@]53O[C@]24O)cc(OC)c1OC (stereo partly specified),Potency,[1],inactive
CCN1CCC[C@@H](OC(=O)C(c2ccccc2)c2ccccc2)C1,Potency,[5],1.58 µM (active)
O=c1[nH]c(=O)n([C@H]2C[C@H](O)[C@H](CO)O2)cc1/C=C\Br,Potency,[1],inactive
same,outcome,[3],inactive
C[C@H](CCC(=O)O)[C@H]1CC[C@]2(C)[C@@H]3C(=O)C[C@H]4C(C)(C)[C@@H](O)CC[C@]4(C)[C@H]3C(=O)C[C@@]12C,"activity, negative = inhibition",[2],60.6% [at 11.4 µM]
CCCCCCCC/C=C\CCCCCCCC(N)=O,Potency,[1],inactive
C[C@@]12CC[C@H]3[C@H](CC=C4C[C@@H](O)CC[C@@]43C)[C@@H]1CC[C@@H]2N(CCO)CCO,"activity, negative = inhibition",[2],79.2% [at 11.4 µM]
O[Si@](CCCN1CCCCC1)(c1ccc(F)cc1)C1CCCCC1,Potency,[1],inactive
same,outcome,[3],inactive
same,outcome,[4],inactive
COC(=O)[C@@H]1[C@@H](O)[C@@]2(O)c3c(OC)cc(OC)cc3O[C@@]2(c2ccc(OC)cc2)[C@H]1c1ccccc1,"activity change, positive = activation",[1],-35.6% [at 11.4 µM]
CC(=O)[C@@H]1CC[C@@H]2[C@@H]3CCC4=CC(=O)CC[C@@]4(C)[C@H]3CC[C@]21C,Potency,[2],7.94 µM (active)
CCN(CC)c1ccc2c(C)cc(=O)oc2c1,Potency,[1],inactive
C=C(C)C1Cc2c(ccc3c2OC2COc4cc(OC)c(OC)cc4C2C3=O)O1 (stereo unspecified),Potency,[8],inactive
same,outcome,[9],inactive
CC1=C(O)C(=O)C=C2C1=CC=C1[C@]2(C)CC[C@@]2(C)C3C[C@](C)(C(=O)O)CC[C@@]3(C)CC[C@@]12C (stereo partly specified),Potency,[8],inactive
same,outcome,[9],inactive
CC(=O)O[C@@H]1[C@H]([N+]2(C)CCCCC2)C[C@@H]2[C@@H]3CC[C@@H]4C[C@@H](OC(C)=O)[C@H]([N+]5(C)CCCCC5)C[C@@]4(C)[C@H]3CC[C@]21C,Potency,[7],8.91 µM (active)
same,Potency,[10],14.1 µM (active)
CC(C)[C@@H]1NC(=O)[C@H](CCCCN)NC(=O)[C@H](Cc2c[nH]c3ccccc23)NC(=O)[C@H](Cc2ccc(O)cc2)NC(=O)[C@H](C)N(C)C(=O)[C@H](Cc2ccccc2)NC1=O,Potency,[11],inactive
CNCC[C@H](Oc1ccccc1OC)c1ccccc1,outcome,[3],inactive
same,outcome,[4],inactive
C=CCN1CCc2c(cc(O)c(O)c2Cl)[C@H](c2ccccc2)C1,outcome,[3],inactive
same,outcome,[4],inactive
C#C[C@]1(O)CC[C@H]2[C@H]3CCC4=Cc5oncc5C[C@]4(C)[C@@H]3CC[C@]21C,outcome,[3],inactive
same,outcome,[4],inactive
[N-]=[N+]=Nc1ccc(C(=O)CSC[C@@H](NC(=O)CC[C@@H](N)C(=O)O)C(=O)NCC(=O)O)cc1,outcome,[3],inactive
same,outcome,[4],inactive
Cc1ccccc1[C@@H](OCCN(C)C)c1ccccc1,outcome,[3],inactive
same,outcome,[4],inactive
C[C@@H](CCc1ccc(O)cc1)NCCc1ccc(O)c(O)c1,outcome,[3],inactive
same,outcome,[4],inactive
O=C1c2c(O)cc(O)cc2O[C@@H](c2ccc(O)c(O)c2)[C@H]1O,outcome,[3],inactive
same,outcome,[4],inactive
CC(C)C[C@H](NC(=O)[C@@H]1O[C@H]1C(=O)O)C(=O)NCCCCN=C(N)N,outcome,[3],inactive
same,outcome,[4],inactive
O=C(O)CC[C@@H](NC(=O)c1ccccc1C(=O)O)C(=O)O,outcome,[3],inactive
same,outcome,[4],inactive
C[C@@H](C(=O)O)c1ccc(C[C@@H]2CCCC2=O)cc1,outcome,[3],inactive
same,outcome,[4],inactive
CSc1nc(N)c2ncn([C@@H]3O[C@@H](COP(=O)(O)OP(=O)(O)OP(=O)(O)O)[C@@H](O)[C@H]3O)c2n1,outcome,[3],inactive
same,outcome,[4],inactive
Oc1cc2c(cc1O)[C@H](c1ccccc1)CNCC2,outcome,[3],inactive
same,outcome,[4],inactive
Oc1ccc(/C=C\c2cc(O)cc(O)c2)cc1,outcome,[3],inactive
same,outcome,[4],inactive
O=C(/C=C\c1ccc(O)cc1)c1ccc(O)cc1O,outcome,[3],inactive
same,outcome,[4],inactive
CCCCC/C=C\C[C@H](O)/C=C\c1cccc(C[C@H](O)CCCCO)n1,outcome,[3],inactive
same,outcome,[4],inactive
Nc1c2c(nc3ccccc13)CCC[C@H]2O,outcome,[3],inactive
same,outcome,[4],inactive
CO[C@]1(NC(=O)CSCC#N)C(=O)N2C(C(=O)O)=C(CSc3nnnn3C)CS[C@H]21,outcome,[3],inactive
same,outcome,[4],inactive
CSc1ccc2c(c1)N(CC[C@H]1CCCCN1C)c1ccccc1S2,outcome,[3],inactive
same,outcome,[4],inactive
C[C@@H](CN(C)C)CN1c2ccccc2CCc2ccccc21,outcome,[3],inactive
same,outcome,[4],inactive
CC(=O)OCC1=C(C(=O)O)N2C(=O)[C@@H](NC(=O)CSc3ccncc3)[C@@H]2SC1,outcome,[3],inactive
same,outcome,[4],inactive
C[C@@H](CN1c2ccccc2Sc2ccccc21)N(C)C,outcome,[3],inactive
same,outcome,[4],inactive
Cc1ccc(/C(=C/CN2CCCC2)c2ccccn2)cc1,outcome,[3],inactive
same,outcome,[4],inactive
COc1cc2nc(N3CCN(C(=O)[C@H]4COc5ccccc5O4)CC3)nc(N)c2cc1OC,outcome,[3],inactive
same,outcome,[4],inactive
O=C1NC(O)=NC1(c1ccccc1)c1ccccc1,outcome,[3],inactive
same,outcome,[4],inactive
C[C@H]1CN(S(=O)(=O)c2cccc3cnccc23)CCN1,outcome,[3],inactive
same,outcome,[4],inactive
O=C(O)CCC(=O)N1CCC[C@H]1C(=O)O,outcome,[3],inactive
same,outcome,[4],inactive
FC(F)(F)c1cc(CO[C@@H]2CCCN[C@H]2c2ccccc2)cc(C(F)(F)F)c1,outcome,[3],inactive
same,outcome,[4],inactive
C=CCN1CCc2cc(O)c(O)cc2[C@H](c2ccccc2)C1,outcome,[3],inactive
same,outcome,[4],inactive
CCCCCCCCCCCCCCCCCCOC[C@@H](COP(=O)([O-])OCC[N+](C)(C)C)OC,outcome,[3],inactive
same,outcome,[4],inactive
CN1[C@@H]2CC[C@H]1CC(OC(=O)[C@@H](CO)c1ccccc1)C2 (stereo partly specified),outcome,[3],inactive
same,outcome,[4],inactive
N[C@H](C(=O)N[C@@H]1C(=O)N2C(C(=O)O)=C(Cl)CS[C@@H]12)c1ccccc1,outcome,[3],inactive
same,outcome,[4],inactive
CC(=O)[C@@]1(O)CC[C@@H]2[C@@H]3CCC4=CC(=O)CC[C@@]4(C)[C@H]3CC[C@]21C,outcome,[3],inactive
same,outcome,[4],inactive
CCN(CC)CCC[C@H](C)Nc1ccnc2cc(Cl)ccc12,outcome,[3],inactive
same,outcome,[4],inactive
NC[C@H](O)C1CCCCCCC1,outcome,[3],inactive
same,outcome,[4],inactive
Oc1cc(O)cc(/C=C\c2ccc(O)c(O)c2)c1,outcome,[3],inactive
same,outcome,[4],inactive
CCCCCCCCCCCCCCCC(=O)NC[C@@H](COP(=O)([O-])OCC[N+](C)(C)C)OCC,outcome,[3],inactive
same,outcome,[4],inactive
CCCCCC[C@@H]([C@H](C)O)n1cnc2c(N)ncnc21,outcome,[3],inactive
same,outcome,[4],inactive
CCCCCCCCCC(=O)N[C@@H](CN1CCOCC1)[C@@H](O)c1ccccc1,outcome,[3],inactive
same,outcome,[4],inactive

# Source: PubChem BioAssay (NCATS)
